Compound activity as filed in PubChem.
MITF TRPM1 inh – inhibitors of MITF-dependent TRPM1 promoter reporter, primary screen, cell-based, SK-MEL-5, single point, luciferase | SK-MEL-5 TRPM1 promoter luciferase, 24 h | 330,000 tested, 0.83% active | AID 488899, 2010 | inhibition, % at 12.5 µM;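 active = mean inhibition across replicates of 60% or more, whatever share of single replicates reaches that level; inconclusive = some that reach 60%, reason not given; inactive = mean inhibition across replicates below 60%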
EWS-Fli inh – EWS/Fli-driven NR0B1 reporter inhibitors, primary screen, A673 cells, NR0B1 luciferase, luminescence, MLPCN library. viability-normalised. AID 651661, 2012. 350,000 tested, 0.67% active. inhibition, % at 12.6 µM;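 active = mean inhibition of at least 50% after viability correction, with every replicate also passing that limit; inconclusive = mean reaches 50% but only one of two replicates passes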;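 note: firefly luciferase signal divided by Alamar Blue viability fluorescence both relative to DMSO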
LMP1 NFkB inh – EBV LMP1-driven NF-kappaB luciferase reporter inhibitors, primary screen, cell-based, luminescence, single point. inhibition, % at 12.5 µM. 350,000 tested, 0.69% active. LMP1-induced NF-kappaB luciferase reporter cells; in the data active = inhibition above about 41%; inconclusive = no clear call, values can overlap the other calls;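 note: 0% = neutral control wells and 100% = reference inhibitor control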
PAX8 reporter – inhibitors of PAX8-driven TPO luciferase reporter, primary screen, RMG-I cells, single concentration | inhibition, % at 12.6 µM | 360,000 tested, 1.2% active | SteadyGlo, 24 h;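 active = mean replicate inhibition at least 60% with every replicate also reaching 60%; inconclusive = only one of the two criteria is met; inactive = mean below 60% and not all replicates reaching 60%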;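 note: luciferase light reporting Pax8 driven TPO promoter activity; plate controls were median of neutral control wells for no effect and mitoxantrone controls for full effect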
LGR2 antag – inhibitors of bursicon-induced LGR2 CRE-luciferase signal, primary screen, cell-based, HEK293, CRE-luciferase reporter, bursicon stimulation. Drosophila bursicon receptor LGR2 (rickets). bursicon-stimulated, 4 h. inhibition, % at 9.99 µM. 380,000 tested, 0.35% active. AID 720647, 2013;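 active = drop in luminescence signal, shown as inhibition above about 50% in the replicate tests, limit read from the data, passing the limit was not always enough; inconclusive = probably only some replicates passing the limit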;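 note: agonist challenge used bursicon conditioned medium at about half maximal strength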
Shn3 inh set2 – reduction of Shn3 3'UTR firefly luciferase signal, primary screen, Schnurri-3 inhibitor project, cell-based, Clone20 osteoblasts, set 2; inhibition, % at 12.5 µM; 360,000 tested, 0.52% active; Clone20 osteoblast Shn3 3'UTR firefly luciferase, 24 h; AID 588674, 2011;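 active = mean inhibition of at least 75% with every replicate also reaching 75%; inconclusive = mean inhibition at least 75% but some replicate below; inactive = mean inhibition below 75%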;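 note: 0% = median of neutral control wells and 100% = pilot-screen positive control compound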
The depositor's hits bear a star; ? = inconclusive; / = no result given. The list is not random: actives were taken first. Their share in the collection is about 2.2%.

SMILES	MITF TRPM1 inh	EWS-Fli inh	LMP1 NFkB inh	PAX8 reporter	LGR2 antag	Shn3 inh set2
COc1cc(Cn2c3ccc(NC(=O)CCc4cccnc4)cc3c(=O)n2C)ccc1F	/	1	/	8	25	-20
O=C(Nc1ccccc1)c1ccc(-c2ccccc2)s1	-86	-199	-12	-17	-52	-50
O=C(NCc1ccc(F)cc1)C(c1ccccc1)c1ccccc1	3	5	2	-9	7	15
CCOC(=O)c1c(C)oc2ccc(O)c(CN(C)C)c12	5	/	-6	/	/	-16
Cc1ccc(-c2ccc([C@H]3[C@H](CO)N4CCCCN(C(=O)c5ccc(F)cc5)C[C@@H]34)cc2)cc1	/	10	/	-10	-2	/
C=C1C(=O)O[C@@]23[C@H]1CC[C@@H](C)[C@@H]2CC[C@@]1(C)O[C@@H]31	85*	/	8	/	/	-19
O=C(N/N=C/c1ccc([N+](=O)[O-])o1)c1sc2ccccc2c1Cl	78*	-4	-4	49	2	20
CCOCCOC(=O)c1[nH]c2c(c1C)C(=O)CC(c1ccccc1)C2 (stereo unspecified)	33	?	5	82*	-4	30
COc1ccc([Si](C)(C)[C@@H]2[C@@H](CCn3cc([C@H](O)c4ccccc4)nn3)O[C@]3(C(=O)N(Cc4cccc(N5CCOC5=O)c4)c4ccccc43)[C@H]2C)cc1	/	12	/	?	/	/
CCSc1nnc(NC(=O)CSc2nnc(-c3c[nH]c4ccccc34)n2CC)s1	3	4	85*	23	-8	4
COc1ccccc1C(c1c(N)n(C)c(=O)n(C)c1=O)C(C)[N+](=O)[O-] (stereo unspecified)	/	11	/	1	7	4
C[C@H]1CN([C@@H](C)CO)C(=O)c2cc(NC(=O)CCCCCC(=O)Nc3ccccc3N)ccc2O[C@H]1CN(C)C(=O)Nc1ccc(F)cc1	/	-6	/	-13	-15	/
Cc1ccc2oc(C(Cl)(Cl)Cl)cc(=O)c2c1	67*	44	3	/	-1	42
CC(C)[C@@H]1CC[C@@H](C)C[C@H]1OC(=O)C[n+]1cc(-c2ccc(Cl)cc2)n2c1CCCCC2	79*	31	30	113*	/	79
COc1ccc(NC(=O)N(C)C[C@@H]2Oc3ncc(C#CCC(C)C)cc3C(=O)N([C@H](C)CO)C[C@H]2C)cc1	/	6	/	/	-39	/
O=C1C=CC(=O)N1CCCCCCN1C(=O)C=CC1=O	/	/	/	109*	15	/
O=S(=O)(Nc1ccc(F)cc1Cl)c1ccc(-c2cnc(C3CC3)o2)cc1	44	57*	12	28	6	54
COc1ccccc1C(=O)Nc1ccc2c(c1)OC[C@@H](C)N(CC1CC1)C[C@@H](C)[C@@H](OC)CN(C)C2=O	/	-12	/	/	-8	/
COC(=O)C1=C(C)N(Cc2ccccc2)C(=NCc2cccc(Cl)c2)N[C@H]1c1cccc(F)c1	95*	/	9	/	/	0
C[C@H](CO)N1C[C@H](C)[C@H](CN(C)C(=O)Cc2ccccn2)Oc2ncc(C#CC3CCCCC3)cc2C1=O	/	-4	/	0	-11	/
O=C(Nc1ccccc1)Nc1ncc([N+](=O)[O-])s1	-5	14	-10	85*	65*	19
CC1=CN2C(=N)/C(=C/c3ccc([N+](=O)[O-])o3)C(=O)N=C2S1	89*	56*	-24	14	?	94*
C[C@@H]1CN([C@@H](C)CO)C(=O)c2cc(C#Cc3ccccc3)cnc2O[C@H]1CN(C)CC1CCOCC1	/	-1	/	/	11	/
CS(=O)(=O)Nc1ccc2c(c1)[C@@H]1C[C@@H](CC(=O)NCc3ccc(Oc4ccccc4)cc3)O[C@@H](CO)[C@@H]1O2	/	55*	/	84*	-28	/
COC1=C(OC)C(=O)C(CCCCCCCCCCO)=C(C)C1=O	/	-8	/	-2	/	15
SMILES	MITF TRPM1 inh	EWS-Fli inh	LMP1 NFkB inh	PAX8 reporter	LGR2 antag	Shn3 inh set2
CC[n+]1ccc(/C=C/c2c[nH]c3ccccc23)cc1	25	22	11	75*	1	44
CSc1nnc(NC(=O)c2nc(S(=O)(=O)Cc3ccccc3F)ncc2Cl)s1	75*	28	13	1	-10	96*
CC(=O)OCC(=O)C1(O)CCC2C3CC(F)C4=CC(=O)CCC4(C)C3C(=O)CC21C (stereo unspecified)	-12	4	1	-11	-6	-4
O=C(C[C@@H]1CC[C@H]2[C@@H](COC[C@@H](O)CN2C(=O)c2ccncc2)O1)NCc1ccc(-c2ccccc2)cc1	/	-3	/	-45	2	/
O=C(NCC(c1ccco1)N1CCc2ccccc21)C(=O)Nc1ccc(F)cc1F (stereo unspecified)	51	58*	-3	30	13	18
C[C@H](CO)N1C[C@H](C)[C@H](CN(C)C(=O)c2ccccc2)Oc2cc(C3=CCCC3)ccc2S1(=O)=O	/	-8	/	/	1	/
COc1ccc(-c2cc(-c3ccccc3)c(C#N)c(S(C)=O)n2)cc1 (stereo unspecified)	70*	/	11	76*	/	2
C/C(=N\Nc1ncc(Cl)cc1Cl)c1ccccn1	95*	/	85*	/	/	86*
CC(C)NC1CCC(Nc2ccnc3cc(Cl)ccc23)CC1 (stereo unspecified)	25	12	8	15	1	75
CC(C)(C)[S@@](=O)N1Cc2cc(C(=O)N3CCOCC3)nc(-c3cccc(Br)c3)c2[C@H]1CCO	/	-5	/	-10	15	/
COc1ccccc1CNC(=O)CCc1cn(C)c2ccccc12	20	-11	74*	12	-11	12
Nc1ccc(N(CCO)CCO)cc1	6	-14	5	-3	-15	3
COc1ccccc1N(C)S(=O)(=O)c1ccc(C(=O)Nc2cc(F)ccc2C)cc1	12	-13	-7	17	-1	83*
CCCN(C)C[C@@H]1Oc2cc(-c3ccc(C#N)cc3)ccc2S(=O)(=O)N([C@@H](C)CO)C[C@@H]1C	/	9	/	-16	3	/
COc1ccc(CNc2ncnc3c2[nH]c2cc(OC)c(OC)cc23)cc1	-9	-16	6	-15	2	0
C[C@@H]1CN([C@H](C)CO)C(=O)c2cc(C#CC3CCCCC3)cnc2O[C@H]1CN(C)Cc1cncnc1	/	10	/	/	-3	/
OC[C@H]1CC[C@@H]2O[C@H](CCc3ccc(C#CCc4ccccc4)cc3)[C@@H](n3cc(-c4ccccc4)nn3)C[C@@H]2O1	/	13	/	71*	/	/
COc1cc(/C=C2\SC(=O)N(CC(=O)Nc3ccccc3F)C2=O)cc(Cl)c1O	9	17	7	3	32	10
